Assay results reported in PubChem BioAssay AID1159580 (chemical genetic matrix, 2015).
About 2,000 (36%) of roughly 5,500 compounds were called active. About 18% were inconclusive and are not listed. No stated cut-off is given here; in the data, active means normalized growth mostly below about 0.91 (no sharp cut-off); inconclusive means no clear call, values can overlap the other calls; inactive means mostly above about 0.92. The list shows a part of the results.

Assay: chemical genetic growth profiling, strain panel (AID 1159580);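 further: tested at 20 µM; growth read once vehicle control cultures reached saturation at 30 °C; 1 = growth at the plate median or of vehicle wells; lower values mean less growth of the strain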
Details: S. cerevisiae deletion strains, growth OD
[1] = locus YAL013W, strain DEP1, active compounds read low
[2] = locus YDR150W, strain NUM1, active compounds read low
[3] = locus YGR078C, strain PAC10, active compounds read low
[4] = locus YGR229C, strain SMI1, active compounds read low
[5] = locus YJR075W, strain HOC1, active compounds read low
[6] = locus YNL153C, strain GIM3, active compounds read low
[7] = locus YPL055C, strain LGE1, active compounds read low
[8] = locus YPL241C, strain CIN2, active compounds read low
[9] = locus YHR030C, strain SLT2, active compounds read low

Measured: normalized growth

CCCCCCCCCCCCC/C=C/[C@@H](O)[C@@H](N)CO
inactive: locus YAL040C, strain CLN3, active compounds read low 0.984 | locus YDR363W, strain ESC2, active compounds read low 0.929 | locus YER002W, strain NOP16, active compounds read low 1.02 | [3] 1.01 | locus YMR307W, strain GAS1, active compounds read low 1.02 | [6] 0.844 | locus YNL197C, strain WHI3, active compounds read low 1.1 | locus YNL224C, strain SQS1, active compounds read low 1.06 | locus YOR083W, strain WHI5 (second series), active compounds read low 1.11
active: [1] 0.877 | locus YCL061C, strain MRC1 (second series), active compounds read low 0.925 | [2] 0.848 | [4] 0.172 | [5] 0.644 | locus YNL175C, strain NOP13, active compounds read low 1.19 [resistant] | [7] 0.757 | [8] 0.926

C[C@@H](N)CO
inactive: locus YAL021C, strain ccr4, active compounds read low 0.998 | locus YAL026C, strain drs2, active compounds read low 0.992 | locus YAL030W, strain snc1, active compounds read low 0.985 | locus YBL061C, strain skt5, active compounds read low 0.994 | locus YBR009C, strain hhf1, active compounds read low 1.01 | locus YBR023C, strain chs3, active compounds read low 0.987 | locus YBR171W, strain sec66, active compounds read low 0.967 | locus YBR231C, strain swc5, active compounds read low 0.991 | locus YBR279W, strain paf1, active compounds read low 0.987 | locus YCL011C, strain gbp2, active compounds read low 0.997 | locus YCL016C, strain dcc1, active compounds read low 0.991 | locus YCL069W, strain vba3, active compounds read low 0.988 | locus YCR088W, strain abp1, active compounds read low 0.993 | locus YDL005C, strain med2, active compounds read low 0.961 | locus YDL040C, strain nat1, active compounds read low 0.976 | locus YDR001C, strain nth1, active compounds read low 0.983 | locus YDR069C, strain doa4, active compounds read low 0.967 | locus YDR137W, strain rgp1, active compounds read low 0.979 | locus YDR159W, strain sac3, active compounds read low 0.972 | locus YDR195W, strain ref2 0.954 | locus YDR297W, strain sur2, active compounds read low 1 | locus YDR334W, strain swr1, active compounds read low 0.989 | locus YDR335W, strain msn5, active compounds read low 0.995 | locus YDR392W, strain spt3, active compounds read low 0.979 | locus YEL003W, strain gim4, active compounds read low 0.997 | locus YEL037C, strain rad23, active compounds read low 1 | locus YEL061C, strain CIN8 (second series), active compounds read low 1.01 | locus YER015W, strain faa2, active compounds read low 0.989 | locus YER016W, strain bim1, active compounds read low 0.996 | locus YER111C, strain swi4, active compounds read low 0.973 | locus YER155C, strain BEM2 (second series), active compounds read low 0.984 | locus YFR010W, strain ubp6, active compounds read low 1 | locus YGL167C, strain pmr1, active compounds read low 0.984 | locus YGL173C, strain kem1, active compounds read low 1 | locus YGL227W, strain vid30, active compounds read low 0.973 | locus YGL240W, strain doc1, active compounds read low 1.01 | locus YGL253W, strain hxk2, active compounds read low 0.989 | locus YHR013C, strain ard1, active compounds read low 1 | locus YHR027C, strain rpn1, active compounds read low 0.995 | [9] 0.984 | locus YHR079C, strain IRE1, active compounds read low 0.974 | locus YHR142W, strain chs7, active compounds read low 0.98 | locus YJL092W, strain hpr5, active compounds read low 0.996 | locus YJL095W, strain BCK1 (second series), active compounds read low 0.996 | locus YJL095W, strain BCK1, active compounds read low 0.975 | locus YJL115W, strain asf1, active compounds read low 1 | locus YJL129C, strain trk1, active compounds read low 0.989 | locus YJL154C, strain vps35, active compounds read low 0.996 | locus YJL164C, strain tpk1, active compounds read low 1.01 | locus YJL166W, strain qcr8, active compounds read low 1 | locus YJL187C, strain SWE1, active compounds read low 0.988 | locus YJR066W, strain TOR1, active compounds read low 0.914 | locus YKL160W, strain elf1, active compounds read low 0.968 | locus YKR026C, strain gcn3, active compounds read low 0.995 | locus YKR091W, strain srl3, active compounds read low 0.977 | locus YLL001W, strain dnm1, active compounds read low 0.986 | locus YLL026W, active compounds read low 0.994 | locus YLL041C, strain sdh2, active compounds read low 0.997 | locus YLR027C, strain aat2, active compounds read low 0.999 | locus YLR113W, strain HOG1, active compounds read low 1.02 | locus YLR221C, strain rsa3, active compounds read low 1.01 | locus YLR258W, strain gsy2, active compounds read low 0.995 | locus YLR262C, strain YPT6 (second series), active compounds read low 0.973 | locus YLR320W, strain mms22, active compounds read low 1.01 | locus YLR342W, strain FKS1, active compounds read low 0.987 | locus YLR357W, strain rsc2, active compounds read low 0.954 | locus YLR370C, strain arc18, active compounds read low 0.996 | locus YLR384C, strain iki3, active compounds read low 1.01 | locus YML120C, strain ndi1, active compounds read low 0.983 | locus YMR058W, strain fet3, active compounds read low 1.02 | locus YMR125W, strain sto1, active compounds read low 0.947 | locus YMR129W, active compounds read low 0.994 | locus YMR205C, strain PFK2, active compounds read low 1.01 | locus YMR231W, strain pep5, active compounds read low 0.984 | locus YNL071W, strain lat1, active compounds read low 1.01 | locus YNL183C, strain NPR1, active compounds read low 0.901 | locus YNL209W, strain ssb2, active compounds read low 0.974 | locus YNL248C, strain rpa49, active compounds read low 0.942 | locus YNL322C, strain KRE1 (second series), active compounds read low 0.973 | locus YNR049C, strain mso1, active compounds read low 0.981 | locus YOR001W, strain rrp6, active compounds read low 1.01 | locus YOR070C, strain gyp1, active compounds read low 0.986 | locus YOR080W, strain dia2, active compounds read low 0.969 | locus YOR083W, strain WHI5, active compounds read low 0.94 | locus YOR106W, strain vam3, active compounds read low 0.964 | locus YOR231W, strain MKK1, active compounds read low 0.974 | locus YOR265W, strain rbl2, active compounds read low 0.992 | locus YOR270C, strain vph1, active compounds read low 0.976 | locus YOR290C, strain snf2, active compounds read low 0.984 | locus YPL051W, strain arl3, active compounds read low 0.99 | locus YPL078C, strain atp4, active compounds read low 0.976 | locus YPL106C, strain sse1, active compounds read low 0.973 | locus YPL240C, strain hsp82, active compounds read low 0.995 | locus YPL256C, strain CLN2, active compounds read low 0.988

COc1ccc(S(=O)(=O)Nc2cc(C)c(C)cc2[N+](=O)[O-])c(OC)c1
inactive: [1] 1.01 | locus YBR229C, strain ROT2, active compounds read low 1 | locus YCL061C, strain MRC1, active compounds read low 1 | locus YDL101C, strain DUN1, active compounds read low 1.01 | [2] 0.885 | locus YEL061C, strain CIN8, active compounds read low 1.01 | [3] 0.995 | [4] 1.01 | [9] 0.991 | locus YHR087W, strain rtc3, active compounds read low 1 | locus YJR043C, strain POL32, active compounds read low 1 | [5] 1.01 | locus YKL190W, strain CNB1, active compounds read low 1.02 | locus YLR039C, strain RIC1, active compounds read low 0.968 | locus YLR058C, strain SHM2 (second series), active compounds read low 1 | locus YLR085C, strain ARP6, active compounds read low 1.04 | locus YLR262C, strain YPT6, active compounds read low 0.967 | locus YML094W, strain GIM5, active compounds read low 0.983 | locus YMR219W, strain ESC1, active compounds read low 0.999 | locus YMR263W, strain SAP30, active compounds read low 0.973 | locus YNL128W, strain TEP1, active compounds read low 1.02 | [6] 1.02 | locus YNL298W, strain CLA4 (second series), active compounds read low 1.04 | locus YNL322C, strain KRE1, active compounds read low 0.989 | locus YNR030W, strain Alg12, active compounds read low 0.998 | [7] 0.889 | [8] 1.03 | locus YPR135W, strain CTF4, active compounds read low 0.946
